High-throughput results from PubChem.
Most compounds without a hit are left out; they make up all but 2.6% or so of the library.
Cruzain noTriton = inhibitors of Trypanosoma cruzi cruzain without detergent | purified cruzain, Z-FR-AMC fluorescence, no detergent | Potency, µM, hits mostly inhibitors | 200,000 compounds, 2.3% hits | AID 1476; also: nearly all actives have a fitted effect of over 40% in size
Target sequence (P25779 123-467 limits assumed): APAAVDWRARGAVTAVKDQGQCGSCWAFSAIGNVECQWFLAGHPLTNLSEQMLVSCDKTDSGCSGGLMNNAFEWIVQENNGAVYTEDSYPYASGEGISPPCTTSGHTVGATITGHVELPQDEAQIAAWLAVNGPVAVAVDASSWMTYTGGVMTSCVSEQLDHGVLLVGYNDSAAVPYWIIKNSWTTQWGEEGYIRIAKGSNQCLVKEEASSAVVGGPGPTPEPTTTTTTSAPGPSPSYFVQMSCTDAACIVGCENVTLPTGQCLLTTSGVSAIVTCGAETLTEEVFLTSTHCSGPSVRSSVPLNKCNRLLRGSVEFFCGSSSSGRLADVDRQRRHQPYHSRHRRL
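Purified cruzain at 1.5 nM, pre-incubated 15 min with compound at room temperature in 100 mM sodium acetate pH 5.5, 5 mM DTT, 0.00005% Triton X-100. Reaction started with 2 uM Z-FR-AMC; AMC fluorescence increase over 60 s gives rate.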
Cruzain inh Det = inhibitors of Trypanosoma cruzi cruzain with detergent; purified cruzain, Z-FR-AMC fluorescence, 0.01% Triton; Potency, µM, most hits filed as inhibitors; 200,000 compounds, 0.43% hits; AID 1478; also: nearly all actives have a fitted effect of over 40% in size
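Detergent-containing run (0.01% Triton X-100) in acetate buffer pH 5.5 with 5 mM DTT: enzyme at 1.5 nM final, 15 min compound preincubation at room temperature, then 2 uM Z-FR-AMC substrate. Activity taken as 60 s fluorescence increase at 360/450 nm.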
Hits are given with their value; n = inactive; u = inconclusive. Calls follow the shape of the dose curve; as a rule, active = well fitted curve in the direction sought with a large enough effect; inconclusive = small, poorly fitted or top-dose-only effect, or another doubt; inactive = no such curve, though single readings can be large; an effect the other way counts as inactive or inconclusive.

SMILES	Cruzain noTriton	Cruzain inh Det
COc1ccc(CNCCC(c2ccc3c(c2)OCO3)c2ccccc2OC)cc1 (configuration not stated)	n	n
CC(C)=CCc1c2c(c3occ(-c4ccc(O)cc4)c(=O)c3c1O)C=CC(C)(C)O2	u	n
Cc1cccc2sc(NC(=O)c3cccc(S(=O)(=O)N4CCc5ccccc54)c3)nc12	10µM	n
Cc1cccn2c(=O)cc(CSc3nnc(NC(=O)C(C)C)s3)nc12	n	n
O=C(CSc1nnc2c(n1)[nH]c1ccc(F)cc12)OCc1ccccc1	12.6µM	n
COc1cccc(C(=O)c2c(N)c(-c3nc(-c4ccccc4)cs3)c3ccccn23)c1	10µM	n
Cc1cccc2sc(NNC(=O)c3ccc(S(=O)(=O)N4CCc5ccccc5C4)cc3)nc12	7.94µM	n
COc1ccc(-c2cc3nc(C)c(CCC(=O)N4CCN(c5ccccc5)CC4)c(C)n3n2)c(OC)c1	n	n
COc1ccc(-n2cccc2/C=C2/NC(=O)N(c3cccc(Cl)c3)C2=O)cc1	10µM	n
COc1ccc(-c2cc(=O)oc3c4c(ccc23)OCN(Cc2ccccc2)C4)cc1	25µM	n
O=C(NCc1ccc(F)cc1)C(=O)NCC(c1cccs1)S(=O)(=O)c1cccs1 (configuration not stated)	n	n
CCOc1ccc(NC(=O)Cn2c(=O)n(-c3ccccc3)c(=O)c3ccc(C(=O)NCc4ccc5c(c4)OCO5)cc32)cc1	u	n
COC(=O)c1c(-c2ccc(Cl)cc2)noc1N1CCN(c2cccc(C)c2C)CC1	n	n
CCOc1ccc(Cl)cc1S(=O)(=O)N1CCN(c2ccc(F)cc2)CC1	n	n
Cc1cccc(N2CCN(S(=O)(=O)c3ccc4oc(=O)c5ncn(C)c5c4c3)CC2C)c1 (configuration not stated)	n	n
C=CCSc1nc2sc(-c3ccccc3)cc2c(=O)n1N	32µM	n
CCOc1ccc(NC(=O)CC2C(=O)N(c3ccc(C)cc3)C(=O)N2C2CCCCC2)cc1 (configuration not stated)	n	n
COc1ccc(Cl)cc1NC(=O)C/C(C)=N/NC(=O)CC#N	n	n
Cc1nnc(N2CCN(c3ccccc3)CC2)c2c1nnn2Cc1ccc(F)cc1	n	n
CCc1cccc(C)c1NC(=O)Cn1c(=O)n(-c2ccc(C)cc2)c(=O)c2c1cnn2C	n	n
Cc1ccnc(N/C=C(\C#N)c2nc(-c3cccc(Br)c3)cs2)c1	25µM	u
CC1(C)CCC(C)(C)c2cc(C(=O)Nc3ccc(C(=O)O)cc3)ccc21	n	n
COc1ccc2oc(-c3ccc(C)c(NC(=O)Cc4ccc(Cl)cc4)c3)nc2c1	n	n
CCCc1nnc(NC(=O)C(CC)Sc2nnc3c4ccccc4n(C)c3n2)s1 (configuration not stated)	n	n
Cn1nnc2c(NCc3c(F)cccc3F)ncnc21	n	n
SMILES	Cruzain noTriton	Cruzain inh Det
CC1=CC(C)(C)n2c(O)c(C3=NC(=S)NC3=O)c3cc(OC(=O)c4cccc5ccccc45)cc1c32	3.2µM	n
CCOC(=O)c1c(Nc2ccc(F)cc2)nnc(-c2ccccc2)c1-c1ccccc1	n	n
Cc1ccc(-c2nc3ccccc3o2)cc1NC(=S)NC(=O)/C=C/c1ccco1	u	n
Cc1ccccc1OCC(=O)NCCC(=O)O	n	n
Cc1ccc(S(=O)(=O)NNC(=S)NC(=O)c2ccc([N+](=O)[O-])cc2)cc1	4µM	u
COc1ccc(NS(=O)(=O)c2cccc(-c3nnc4n3CCCCC4)c2)cc1	n	n
COc1ccc(S(=O)(=O)N2CCN(c3ccc(C)cc3C)CC2)cc1OC	u	n
CC1=Nc2cc(C(=O)NCCc3ccc(Cl)cc3)ccc2Sc2c(C)ccc(C)c21	25.1µM	n
CCCN1CCN(CCNC(=O)Nc2ccc(OC)cc2OC)CC1	n	n
CC(Oc1ccccc1)C(=O)Nc1nnc2n1CCS2 (configuration not stated)	n	n
Cc1cc([P+](=O)O)c(C)n1-c1ccc(Br)cc1	20µM	n
Cc1ccc(-c2nnc(Nc3ccc(F)cc3)c3ccccc23)cc1S(=O)(=O)N1CCN(C)CC1	n	n
O=C(Nc1cccc(Cl)c1N1CCCCC1)c1ccc(N2CCOCC2)c([N+](=O)[O-])c1	n	n
Cc1ccc(NC(=O)c2ccc(OC(=O)COc3ccc(Cl)cc3C)cc2)cc1	13µM	n
Cc1cc(C)nc(/N=C(/NC(=O)Nc2ccc(Cl)c(Cl)c2)Nc2cccc(Cl)c2)n1	7.9µM	n
Cc1ccc(C(=O)NC(=S)NNS(=O)(=O)c2ccc(C)cc2)cc1	n	u
Cc1nc(NC(=O)c2ccccc2)sc1-c1csc(N)n1	n	n
CCN1C(=O)c2ccccc2Sc2ccc(NC(=O)Nc3ccc(Br)c(C)c3)cc21	7.9µM	n
O=C(Nc1nnc(C2CC2)s1)c1ccc(Cl)c(S(=O)(=O)N2CCc3ccccc3C2)c1	25.1µM	n
COc1ccc(CCNC(=O)CCc2c(C)nc3cc(-c4ccc(Cl)cc4)nn3c2C)c(OC)c1	n	n
CC(C)c1ccc(NC(=O)Cn2cc(S(=O)(=O)N3CCN(c4ccccc4F)CC3)c3ccccc3c2=O)cc1	7.9µM	n
CCOCCSc1nc2c(c(-c3cccs3)c1C#N)CC/C2=C/c1cccs1	16µM	n
COc1ccc(C(C)NC(=O)c2ccccc2)cc1 (configuration not stated)	n	n
Nc1c(-c2nc(-c3ccc(F)cc3)cs2)c2ccccn2c1C(=O)c1ccc2c(c1)OCO2	n	n
Cc1ccc(C)c(NC(=O)c2cnc(N3CCCC3)nc2C)c1	n	n
SMILES	Cruzain noTriton	Cruzain inh Det
COc1ccc(Cn2c(O)c(C=Nc3ccc(C)cc3)c3ccccc3c2=O)cc1	12.6µM	n
O=C1OCCN1C(=O)[C@H]1[C@H](c2ccc(F)cc2)C(c2cccc(Cl)c2)=NN1c1ccc(Br)cc1	16µM	n
COc1ccc2oc(=O)c(-c3csc(Nc4cccc(O)c4)n3)cc2c1	25.1µM	n
CCOC(=O)c1c(C)oc2nc(C)nc(NCC3CCN(Cc4ccccc4C)CC3)c12	n	n
CCOC(=O)CSc1nc2ccccc2c(=O)n1Cc1ccco1	n	n
Nc1c(-c2nc(-c3ccc4c(c3)OCO4)cs2)c2ccccn2c1C(=O)c1ccc(Cl)cc1	u	n
O=C(COc1ccc(/C=N/NC(=O)c2ccccc2)cc1)Nc1ccc([N+](=O)[O-])cc1	13µM	n
COc1ccc2cc(C(=O)NCc3ccc4c(c3)CCN4C(=O)c3ccccc3)[nH]c2c1	u	n
O=C(O)C(O)(c1ccc(-c2ccccc2)cc1)c1ccc(-c2ccccc2)cc1	n	n
COc1ccc2c(c1)OC(=O)CC2c1ccccc1C (configuration not stated)	n	n
CC(C)CC(C(=O)Nc1oc(-c2ccccc2)c(-c2ccccc2)c1C#N)N1C(=O)c2ccccc2C1=O (configuration not stated)	3.2µM	n
O=C(N/N=C/c1c(O)n(CCC2=CCCCC2)c(=S)[nH]c1=O)c1ccccc1	n	n
Cc1cccc(C(=O)n2nc(-c3cccnc3)nc2NCc2ccccc2)c1	n	n
CCCc1[nH]nc2c1C(c1cccc(OC(=O)c3ccco3)c1)C(C#N)=C(N)O2 (configuration not stated)	20µM	u
Cc1cccc2nc(-c3cccc(NS(=O)(=O)c4ccccc4)c3)cn12	n	n
COc1ccc(CNC(=O)c2c(Nc3ccccc3C)sc(C(=O)c3ccccc3)c2N)cc1	u	n
Cc1ccnc(SCC(=O)Nc2oc(-c3ccccc3)c(-c3ccccc3)c2C#N)n1	u	n
O=Nc1c(-c2c(O)[nH]c3cc(Br)ccc23)[nH]c2ccccc12	32µM	n
O=c1[nH]c(N/N=C/c2ccccc2Br)nnc1-c1ccccc1	12.6µM	n
CCCCc1ccc(C2C(C#N)=C(N)SC(N)=C2C#N)s1	32µM	u
COc1ccc2c(c1)O[C@@H](c1cccc(C(F)(F)F)c1)[C@H](OC(=O)NC1CCCC1)C2=O	n	n
CCOC(=O)c1ccc(NC(=O)c2ccc(NC(=O)c3ccccc3)cc2)cc1	n	n
